Assay results reported in PubChem BioAssay (Tox21).
Results filed as inconclusive are left out. The source made the active and inactive calls. Unless noted, the call rests on the fitted dose curve; in most records, active means well fitted curve in the direction sought with a large enough effect in the repeat runs; inconclusive means weak or mixed curves; inactive means no such curve, though single readings can be large; an effect the other way counts as inactive or inconclusive.

Experiments:
[1] = qHTS assay to test for compound auto fluorescence at 535 nm (green) in HEK293 cells (AID 720680)
[2] = qHTS assay to test for compound auto fluorescence at 460 nm (blue) in HEK293 cell free culture (AID 720681)
Outline: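 Compounds were added to cell-free DMEM with 10% FBS and fluorescence read directly. The blue channel used 405 nm excitation and 460 nm emission, with triamterene as the reference fluorophore.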

[3] = qHTS assay to test for compound auto fluorescence at 535 nm (green) in HEK293 cell free culture (AID 720682)
Outline: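 Measurement is a direct plate read of green fluorescence (485 nm in, 535 nm out) after compound addition to serum-supplemented DMEM lacking cells, with fluorescein used to express intensities.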

[4] = qHTS assay to test for compound auto fluorescence at 590 nm (red) in HEK293 cell free culture (AID 720683)
Outline: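 Cell-free wells of DMEM with 10% FBS received compound, and intrinsic fluorescence was read at excitation/emission 540/590 nm. Values expressed as equivalence to Rose Bengal sodium.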

[5] = qHTS assay to test for compound auto fluorescence at 590 nm (red) in HepG2 cell free culture (AID 720684)
Outline: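 Auto fluorescence equivalency versus Rose Bengal sodium, red channel Ex/Em 540/590 nm; compounds in cell-free MEM/10% FBS; DMSO vehicle control.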

[6] = qHTS assay to test for compound auto fluorescence at 460 nm (blue) in HepG2 cell free culture (AID 720685)
Outline: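 Cell-free plates of MEM plus 10% FBS received 23 nL compound or DMSO vehicle; blue-channel (405/460 nm) intensity scored against triamterene as reference fluorophore.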

[7] = qHTS assay to test for compound auto fluorescence at 535 nm (green) in HepG2 cell free culture (AID 720686)
[8] = qHTS assay to test for compound auto fluorescence at 460 nm (blue) in HepG2 cells (AID 720687)
Outline: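 HepG2 cells in MEM with 10% FBS, attached overnight at 37 C, were exposed to compound or DMSO for 1 hr at 37 C, 5% CO2. Blue fluorescence was read at 405/460 nm, with triamterene as reference fluorophore.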

[9] = target: Glucocorticoid receptor (Homo sapiens) (UniProt P04150); assay: qHTS assay to identify small molecule agonists of the glucocorticoid receptor (GR) signaling pathway (AID 720691; active means well fitted activation curve with a large enough effect in the signal ratio in the repeat runs, not every such curve was filed as active; the % refers to the signal ratio)
Sequence of Glucocorticoid receptor (Homo sapiens) (P04150 whole entry, looked up): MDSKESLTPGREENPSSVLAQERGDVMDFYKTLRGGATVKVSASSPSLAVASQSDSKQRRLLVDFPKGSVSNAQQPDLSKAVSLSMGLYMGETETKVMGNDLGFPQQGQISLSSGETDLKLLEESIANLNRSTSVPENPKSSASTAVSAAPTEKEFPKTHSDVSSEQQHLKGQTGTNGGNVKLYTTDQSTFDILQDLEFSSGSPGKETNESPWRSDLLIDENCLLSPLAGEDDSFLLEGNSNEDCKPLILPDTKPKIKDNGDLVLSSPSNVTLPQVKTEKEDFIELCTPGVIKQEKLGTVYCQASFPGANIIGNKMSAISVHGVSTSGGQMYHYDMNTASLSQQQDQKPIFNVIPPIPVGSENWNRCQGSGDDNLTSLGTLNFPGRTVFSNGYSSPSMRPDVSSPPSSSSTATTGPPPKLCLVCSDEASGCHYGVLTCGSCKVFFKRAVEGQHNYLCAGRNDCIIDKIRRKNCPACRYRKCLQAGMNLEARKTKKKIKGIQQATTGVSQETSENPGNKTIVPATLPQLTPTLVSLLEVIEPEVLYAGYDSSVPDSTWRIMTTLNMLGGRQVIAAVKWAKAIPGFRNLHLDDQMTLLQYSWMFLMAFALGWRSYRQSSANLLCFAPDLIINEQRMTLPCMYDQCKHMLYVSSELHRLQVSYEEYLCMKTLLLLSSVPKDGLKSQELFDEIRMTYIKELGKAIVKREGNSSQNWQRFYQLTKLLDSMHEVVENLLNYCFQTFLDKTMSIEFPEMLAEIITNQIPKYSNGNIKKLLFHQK
Outline: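 Cells: GR-bla HeLa, endogenous GR with stably integrated GRE-beta-lactamase reporter. Treatment 18 h, 37 C, compounds delivered in DMSO. Detection via LiveBLAzer B/G FRET substrate, 2 h RT, fluorescence intensity.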

[10] = target: Glucocorticoid receptor (Homo sapiens) (UniProt P04150); assay: qHTS assay to identify small molecule antagonists of the glucocorticoid receptor (GR) signaling pathway (AID 720692; active means well fitted inhibition curve with a large enough effect in the signal ratio in the repeat runs, not every such curve was filed as active; the % refers to the signal ratio)
Outline: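 Quantitative HTS in antagonist format: HeLa cells expressing endogenous GR and a stably integrated GRE-bla reporter, stimulated with 5 nM dexamethasone (final) alongside test compounds for 18 h.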

[11] = qHTS assay to identify small molecule antagonists of the glucocorticoid receptor (GR) signaling pathway - cell viability counter screen (AID 720693); further: nearly all actives have a fitted effect of over 55% in size
[12] = qHTS assay for identifying genotoxic compounds that show differential cytotoxicity against isogenic chicken DT40 cell lines with known DNA damage response pathways - wild type cell line (AID 743012); further: nearly all actives have a fitted effect of over 60% in size; further: potency means the concentration at half of the fitted maximal effect
Outline: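 Luminescent ATP viability signal (CellTiter-Glo, 30 min RT) recorded after wild type DT40 cells were incubated with compounds for 40 h at 37 C/5% CO2.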

[13] = qHTS assay for identifying genotoxic compounds that show differential cytotoxicity against isogenic chicken DT40 cell lines with known DNA damage response pathways - Rev3 mutant cell line (AID 743014); further: nearly all actives have a fitted effect of over 55% in size; further: potency means the concentration at half of the fitted maximal effect
[14] = qHTS assay for identifying genotoxic compounds that show differential cytotoxicity against isogenic chicken DT40 cell lines with known DNA damage response pathways - Rad54/Ku70 mutant cell line (AID 743015); further: nearly all actives have a fitted effect of over 60% in size; further: potency means the concentration at half of the fitted maximal effect
[15] = qHTS assay to identify small molecule antagonists of the androgen receptor (AR) signaling pathway - cell viability counter screen (AID 743033; further: nearly all actives have a fitted effect of over 45% in size)
[16] = qHTS assay to identify small molecule antagonists of the androgen receptor (AR) signaling pathway using the MDA cell line - cell viability counter screen (AID 743041; further: nearly all actives have a fitted effect of over 45% in size)
Outline: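 Compound exposure lasted 16 h at 37C in MDA-kb2 AR-luc cells stimulated with R1881. Protease-based CellTiter-Fluor reagent was applied for the final 30 min and fluorescence measured.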

[17] = target: Androgen receptor (Homo sapiens) (UniProt P10275); assay: qHTS assay to identify small molecule antagonists of the androgen receptor (AR) signaling pathway (AID 743035; active means well fitted inhibition curve with a large enough effect in the signal ratio in the repeat runs, not every such curve was filed as active; the % refers to the signal ratio)
Sequence of Androgen receptor (Homo sapiens) (P10275 whole entry, looked up): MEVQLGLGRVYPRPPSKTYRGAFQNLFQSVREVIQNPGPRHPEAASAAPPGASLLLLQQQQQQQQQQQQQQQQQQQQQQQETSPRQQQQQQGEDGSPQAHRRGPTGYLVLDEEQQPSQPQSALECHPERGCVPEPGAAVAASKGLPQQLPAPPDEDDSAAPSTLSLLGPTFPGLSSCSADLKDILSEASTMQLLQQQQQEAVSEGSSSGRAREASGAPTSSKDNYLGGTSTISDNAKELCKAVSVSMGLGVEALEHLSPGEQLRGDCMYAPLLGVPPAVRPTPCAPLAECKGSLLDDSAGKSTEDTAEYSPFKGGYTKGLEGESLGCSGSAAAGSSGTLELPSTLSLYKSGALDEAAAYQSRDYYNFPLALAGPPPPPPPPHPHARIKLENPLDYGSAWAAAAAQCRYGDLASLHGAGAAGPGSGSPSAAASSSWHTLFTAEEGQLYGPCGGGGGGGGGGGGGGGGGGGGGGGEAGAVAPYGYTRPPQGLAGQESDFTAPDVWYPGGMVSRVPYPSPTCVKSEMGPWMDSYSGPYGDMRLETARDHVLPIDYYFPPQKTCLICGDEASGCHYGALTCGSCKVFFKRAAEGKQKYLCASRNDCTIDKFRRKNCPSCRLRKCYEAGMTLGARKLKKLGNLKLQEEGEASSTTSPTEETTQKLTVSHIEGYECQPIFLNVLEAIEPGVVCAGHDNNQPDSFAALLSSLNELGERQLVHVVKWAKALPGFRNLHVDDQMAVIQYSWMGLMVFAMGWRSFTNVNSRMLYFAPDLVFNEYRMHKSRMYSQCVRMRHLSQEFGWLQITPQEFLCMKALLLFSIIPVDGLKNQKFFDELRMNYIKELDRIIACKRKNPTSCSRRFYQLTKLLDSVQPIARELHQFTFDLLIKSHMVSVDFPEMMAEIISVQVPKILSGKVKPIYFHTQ
Outline: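 Quantitative HTS of the Tox21 10K library used HEK293 AR-UAS-bla cells stimulated with R1881 alongside compound for 16 h at 37C, followed by beta-lactamase FRET detection (LiveBLAzer B/G, 2 h, RT).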

[18] = target: Androgen receptor (Homo sapiens) (UniProt P10275); assay: qHTS assay to identify small molecule agonists of the androgen receptor (AR) signaling pathway (AID 743036; active means well fitted activation curve with a large enough effect in the signal ratio in the repeat runs, with a control signal flat, not every such curve was filed as active; the % refers to the signal ratio)
Outline: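 Beta-lactamase under UAS control, stably integrated in HEK293 GripTite cells, reports receptor activation. After 16 h compound treatment, cells received FRET substrate for 2 h at room temperature before fluorescence reading.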

[19] = target: Androgen receptor (Homo sapiens) (UniProt P10275); assay: qHTS assay to identify small molecule agonists of the androgen receptor (AR) signaling pathway using the MDA cell line (AID 743040; further: nearly all actives have a fitted effect of over 20% in size)
Outline: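 Testing was done with the MDA-kb2 AR-luc line, a human breast carcinoma stably transfected with MMTV-luciferase containing AR and GR response elements. Cells were exposed 16 h at 37C before ONE-Glo luminescence detection.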

[20] = target: Androgen receptor (Homo sapiens) (UniProt P10275); assay: qHTS assay to identify small molecule antagonists of the androgen receptor (AR) signaling pathway using the MDA cell line (AID 743042; further: nearly all actives have a fitted effect of over 55% in size)
Outline: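 MDA-kb2 breast carcinoma cells carrying MMTV-luciferase (AR/GR responsive) were co-treated with compounds and the agonist R1881 for 16 h at 37C. Inhibition read as ONE-Glo luminescence; CellTiter-Fluor fluorescence measured in parallel for cytotoxicity.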
On the % scale 0 is the no-effect control and ±100 the full control effect.

CCCOc1ccc(C(=O)OCCN(CC)CC)cc1N
inactive: outcome [1] | outcome [2] | outcome [3] | outcome [4] | outcome [5] | outcome [6] | outcome [7] | outcome [8] | Potency [9] | outcome [10] | outcome [11] | outcome [15] | outcome [16]
active: Potency [12] 9.44 µM | Potency [13] 6.68 µM | Potency [14] 13.3 µM

CCCc1ccc(O)c(OC)c1
inactive: outcome [1] | outcome [2] | outcome [3] | outcome [4] | outcome [5] | outcome [6] | outcome [7] | outcome [8] | Potency [9] | outcome [10] | outcome [11] | Potency [13] | Potency [14] | outcome [15] | outcome [16]

CCCCCCCCCCCCCCCCN(C)C
inactive: fluorescence, % of fluorescein [1] 0.0696% [at 3.72 µM] | fluorescence, % of fluorescent control [2] -0.0334% [at 3.72 µM] | activity change [3] 0.0487% [at 3.72 µM] | fluorescence, % of fluorescent control [4] 0.0064% [at 3.72 µM] | fluorescence, % of Rose Bengal [5] -0.0248% [at 3.72 µM] | fluorescence, % of fluorescent control [6] -0.0345% [at 3.72 µM] | fluorescence, % of fluorescein control [7] 0.006% [at 3.72 µM] | fluorescence, % of fluorescent control [8] -0.0699% [at 3.72 µM] | activation [9] -0.164% [at 6.9 µM] | activity change, negative = inhibition [10] -19.5% [at 7.04 µM] | viability change, negative = cytotoxic [11] 9.67% [at 7.04 µM] | activity change, negative = cytotoxicity [12] 9.27% [at 8.52 µM] | activity change, negative = cytotoxicity [15] -5.02% [at 7.04 µM] | activity change, negative = inhibition [17] -9.68% [at 7.04 µM] | activation [18] -6% [at 6.9 µM] | activity change [19] 0.294% [at 8.47 µM] | viability change, negative = cytotoxic [16] -2.54% [at 8.47 µM] | activity change, negative = inhibition [20] 19.6% [at 8.47 µM]

O=C(CCBr)N1CCN(C(=O)CCBr)CC1
inactive: outcome [1] | outcome [2] | outcome [3] | outcome [4] | outcome [5] | outcome [6] | outcome [7] | outcome [8] | Potency [9] | outcome [10] | outcome [11] | Potency [12] | Potency [14] | outcome [15] | outcome [16]

N=C(N)N1CCc2ccccc2C1
inactive: outcome [1] | outcome [2] | outcome [3] | outcome [4] | outcome [5] | outcome [6] | outcome [7] | outcome [8] | Potency [9] | outcome [10] | outcome [11] | Potency [13] | Potency [14] | outcome [15] | outcome [16]

COC(=O)c1ccccc1Cl
inactive: outcome [1] | outcome [2] | outcome [3] | outcome [4] | outcome [5] | outcome [6] | outcome [7] | outcome [8] | Potency [9] | outcome [10] | outcome [11] | Potency [12] | Potency [13] | Potency [14] | outcome [15] | outcome [16]

OCCC(F)(F)C(F)(F)C(F)(F)C(F)(F)C(F)(F)C(F)(F)F
inactive: outcome [1] | outcome [2] | outcome [3] | outcome [4] | outcome [5] | outcome [6] | outcome [7] | outcome [8] | Potency [9] | outcome [10] | outcome [11] | Potency [13] | Potency [14] | outcome [15] | outcome [16]

CC(C)(C)C(=O)CC(=O)C(C)(C)C
inactive: outcome [1] | outcome [2] | outcome [3] | outcome [4] | outcome [5] | outcome [6] | outcome [7] | outcome [8] | Potency [9] | outcome [10] | outcome [11] | Potency [12] | Potency [14] | outcome [15] | outcome [16]

C=CCN1CCc2nc(N)sc2CC1
inactive: outcome [1] | outcome [2] | outcome [3] | outcome [4] | outcome [5] | outcome [6] | outcome [7] | outcome [8] | Potency [9] | outcome [10] | outcome [11] | Potency [12] | Potency [14] | outcome [15] | outcome [17] | outcome [18] | outcome [19] | outcome [16] | outcome [20]

CCOC(=O)c1ccc(N(C)C)cc1
inactive: outcome [1] | outcome [2] | outcome [3] | outcome [4] | outcome [5] | outcome [6] | outcome [7] | outcome [8] | Potency [9] | outcome [10] | outcome [11] | Potency [12] | Potency [14] | outcome [15] | outcome [16]

C=CC(C)(CCC=C(C)C)OC(=O)C(C)C (configuration not stated)
inactive: outcome [1] | outcome [2] | outcome [3] | outcome [4] | outcome [5] | outcome [6] | outcome [7] | outcome [8] | Potency [9] | outcome [10] | outcome [11] | Potency [12] | Potency [13] | Potency [14] | outcome [15] | outcome [16]

C=COCCCCO
inactive: outcome [1] | outcome [2] | outcome [3] | outcome [4] | outcome [5] | outcome [6] | outcome [7] | outcome [8] | Potency [9] | outcome [10] | outcome [11] | Potency [12] | Potency [13] | Potency [14] | outcome [15] | outcome [16]

CC(=O)OC/C=C(/C)CCC=C(C)C
inactive: outcome [1] | outcome [2] | outcome [3] | outcome [4] | outcome [5] | outcome [6] | outcome [7] | outcome [8] | Potency [9] | outcome [10] | outcome [11] | Potency [12] | Potency [14] | outcome [15] | outcome [16]

C/C=C(\C)C(=O)OC/C=C(\C)CCC=C(C)C
inactive: outcome [1] | outcome [2] | outcome [3] | outcome [4] | outcome [5] | outcome [6] | outcome [7] | outcome [8] | Potency [9] | outcome [10] | outcome [11] | Potency [12] | Potency [13] | Potency [14] | outcome [15] | outcome [16]

O=C(O)COc1ccc2ccccc2c1
inactive: outcome [1] | outcome [2] | outcome [3] | outcome [4] | outcome [5] | outcome [6] | outcome [7] | outcome [8] | Potency [9] | outcome [10] | outcome [11] | Potency [13] | Potency [14] | outcome [15] | outcome [16]
